Hit rate of the full screen: of about 220,000 compounds, about 830 (0.38%) were called active. The entries come from a sample that favours actives as a whole. Unmarked numbers belong to inactive results.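 The calls were made as follows: active = activation, scaled between plate controls, above about 75% (limit read from the data); inactive = activation under that limit.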

Viability rescue data for 92 compounds are collected here from PubChem BioAssay AID1377 (University of Pittsburgh Molecular Library Screening Center, 2008).

A short description of this assay: rescue of L929 cells from zVAD death – primary screen (AID 1377).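 Also: 0% = zVAD with DMSO and 100% = DMSO alone without zVAD.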 Particulars: L929 zVAD necroptosis rescue, ATP luminescence, 24 h, at 10 µM, active compounds read high; with zVAD 60 µM unless noted.
As to `Cn1c(C(=O)NCCCN2CCN(c3cccc(Cl)c3)CC2)cc2c(=O)n(C)c3ccccc3c21`, the viability rescue is 4.61%.
Turning to `COc1ccccc1OCc1ccc(C(=O)N2CCN(C)CC2)o1`, the viability rescue was 0.99%.
Then `Cc1cc(=O)oc2cc(OCC(=O)Nc3nnc(C4CC4)s3)ccc12`, with -0.67%; and `COc1cc2nc(Cl)nc(NCCO)c2cc1OC`, with 0.24%; and `CC(C)NC(=S)NN=C1CCCCCCCCCCC1`, with 0.38%.
Then `CCOc1ccc(C(=O)Nc2nccs2)cc1[N+](=O)[O-]`, with 80.9% (active); and `Clc1ccc2nc(-c3ccccc3)nc(C(Cl)Cl)c2c1`, with 37.5%; and `CC(C)n1cnc2c(Nc3cccc(Cl)c3)nc(N(CCO)CCCO)nc21`, with 20.9%.
Then `CC1=NNC(=O)C1CC(=O)N/N=C/c1ccncc1` (configuration not stated), with -0.36%; and `COc1ccc(C(=O)NNC(=O)c2cnccn2)cc1[N+](=O)[O-]`, with -0.17%; and `CC1CC(C)(C)n2c(O)c(N=NC(N)=S)c3cccc1c32` (configuration not stated), with -0.69%.
Take `Cc1cccc(NC(=O)CSc2nc3c(c(=O)[nH]2)CCCC3)c1C`: the viability rescue is 0.25%.
Then `O=C(c1ccc(F)cc1)C1CCN(Cc2cn[nH]c2-c2ccccc2)CC1`, with 0.29%; and `COc1cccc(Nc2nc(N)c([N+](=O)[O-])c(NCc3ccco3)n2)c1`, with -0.44%.
With `COC(=O)c1cccnc1NC(=S)NC(C)C`, the viability rescue was -0.14%.
Turning to `COC(=O)c1[nH]c2ccccc2c1NS(=O)(=O)c1ccc(OC)cc1OC`, the viability rescue is -0.08%.
With `Cc1ccc(S(=O)(=O)N(C)CC(=O)OCC(=O)Nc2ccccc2)cc1`, the viability rescue is 0.76%.
`CSc1nc2c(c(=O)[nH]1)C(c1cccc(Cl)c1Cl)CC(=O)N2` (configuration not stated): the viability rescue was 0.3%.
With `CCOC(=O)c1cn[nH]c1NC(=S)Nc1ccccc1`, the viability rescue is 2.47%.
Then `CCCN=C1NC(=O)C(CC(=O)NCCc2ccc(OC)c(OC)c2)S1` (configuration not stated), with 0.51% [with zVAD 20 µM]; and `Cn1ccc(NC(=O)Nc2ccc(Cl)cc2)n1`, with 75.5% (active).
Then `CC(C)(C)NC(=O)C(=O)NCc1ccncc1`, with 0.53%; and `CC(=O)Nc1cccc(C(=O)Nc2nc(C)cs2)c1`, with -1.49%.
Take `O=C(COC(=O)c1ccc(Cl)nc1)NCc1cccs1`: the viability rescue is 1%.
Then `Cc1cc(C(=O)NNS(=O)(=O)c2ccccc2C(F)(F)F)nn1C(C)(C)C`, with 0.49%; and `COc1ccc2nc(NC(=O)NC3CCCCC3)sc2c1`, with 85.7% (active).
As for `Cc1csc(NC(=O)NC2(C(F)(F)F)Oc3ccccc3O2)n1`, the viability rescue is 78.5% [with zVAD 20 µM] (active).
Then `CN1CCN(C2=NCCO2)CC1`, with 1%; and `CC(=O)NCCC(=O)Nc1cc(S(=O)(=O)N2CCOCC2)ccc1N1CCOCC1`, with 0.76%.
Take `C/C(=C/C(=O)N1CCN(C)CC1)C(=O)O`: the viability rescue is 0.98%.
For the compound `O=C(c1ccncc1)c1ccc([N+](=O)[O-])cc1`, the viability rescue is 1.69%.
Then `Clc1cc(-c2ccc(/C=N/n3cnnc3)o2)ccc1Br`, with -0.31%; and `O=C(c1ccco1)N1CCN(CCOc2ccccc2)CC1`, with -0.6%; and `COCCNC(=O)c1ccccc1NS(=O)(=O)c1ccc(C)c([N+](=O)[O-])c1`, with 0.95%.
Then `Cc1cc(C)nc(NNC2=CC(=O)CC(C)(C)C2)n1`, with 0.66%.
Take `Cc1nn(C)c(Oc2ccccc2)c1CCNS(=O)(=O)c1ccc(F)cc1`: the viability rescue was 0.02% [with zVAD 20 µM].
Then `Cc1ccc(NC(=O)COc2ccc(-n3ccnc3)cc2)cc1Cl`, with 76.3% [with zVAD 20 µM] (active).
Then `Cc1ccc2[nH]c3c(=O)n(Cc4ccccn4)cnc3c2c1`, with 0.13% [with zVAD 20 µM]; and `O=C(Nc1cccnc1)c1cc([N+](=O)[O-])ccc1Cl`, with 13.3%.
Then `COc1ccc(CNC(=O)CN2CCC(n3nnc4cc(F)ccc43)CC2)cc1`, with -0.59%.
Regarding `CCn1c(SCC(=O)Nc2ccc(OC)c(OC)c2)nnc1-c1c[nH]c2ccccc12`, the viability rescue is 1.56% [with zVAD 20 µM].
As to `CCc1ccc(C2C(C#N)=C(N)N(N3CCOCC3)C3=C2C(=O)CC(C)(C)C3)s1` (configuration not stated), the viability rescue is -0.95%.
As to `CN(C)S(=O)(=O)c1ccc(NC(=O)COC(=O)Cn2[nH]c(=O)c3ccccc3c2=O)cc1`, the viability rescue was 0.01%.
Then `Cc1nnc(OCC(=O)NCCC2=CCCCC2)c2ccccc12`, with 0.41%; and `COc1c(N2CCN(C(=S)Nc3ccccc3F)C(C)C2)c(F)cc2c(=O)c(C(=O)O)cn(C3CC3)c12` (configuration not stated), with -0.64%.
In the case of `Cc1nccn1CC(=O)N/N=C/c1ccc(O)c(O)c1`, the viability rescue is 0.09% [with zVAD 20 µM].
Then `CN(C)S(=O)(=O)Oc1ccccc1C(=O)Nc1ccccc1Cl`, with -0.16%; and `Cc1ccc(NC(=O)NC2CCCCC2)cc1S(=O)(=O)N1CCOCC1`, with 75.4% (active).
Then `Cc1ccc(NC(=O)C/C(N)=N/O)cc1Cl`, with 1.11%; and `Cc1cc(C)nc(-n2nc(C)cc2NC(=O)c2ccc(Br)o2)n1`, with 82.2% [with zVAD 20 µM] (active).
For the compound `CCC1CCCCN1CCCNC(=O)c1cc2c(Cl)nc3ccccc3c2s1` (configuration not stated), the viability rescue was 18%.
With `Cc1cc(C)cc(NS(=O)(=O)c2ccc(F)cc2)c1`, the viability rescue is 0.04%.
In the case of `O=C(/C=C/c1ccccc1[N+](=O)[O-])OC1CCCCC1=O` (configuration not stated), the viability rescue is -0.52%.
Then `Cc1nn(C)cc1CNC(=O)Nc1ccc(Cl)cc1`, with 0.19%.
For the compound `CCn1c(SCCC(C)C)nnc1-c1c[nH]c2ccccc12`, the viability rescue was 81.2% [with zVAD 20 µM] (active).
Then `Cc1ccc(CNC(=O)CCNS(=O)(=O)c2ccc(Br)s2)cc1`, with 3.55%; and `COc1ccc(-c2nc3cnccn3c2NC(C)(C)CC(C)(C)C)cc1O`, with 0.13%.
Then `C=CCNC(=O)CC12CC3CC(C1)CC(CC(=O)NCC=C)(C3)C2`, with 0.48%; and `CC(=O)Nc1cccc(-c2cnc3ccccc3n2)c1`, with 82.7% (active); and `Nc1ccc(Nc2ccccc2)cc1`, with 0.51% [with zVAD 20 µM].
With `Cc1ccccc1C(=O)N1CCC(C(=O)Nc2ccc(S(=O)(=O)N(C)C(C)C)cc2)CC1`, the viability rescue is -0.58%.
Regarding `CCc1ccccc1N1CN(Cc2ccco2)CNC1=S`, the viability rescue is 0.22%.
Take `CCc1cc2c(=O)c(-c3nc4ccccc4n3C)c(CCCC(=O)O)oc2cc1OC(=O)C(C)(C)C`: the viability rescue is 3.54%.
`COc1ccc(Cl)cc1NC(=O)COC(=O)C(CC(C)C)N1C(=O)C2CC=CCC2C1=O` (configuration not stated): the viability rescue was 0.49% [with zVAD 20 µM].
Then `COc1ccc2nc(Nc3nc4ccc(NC(C)=O)cc4s3)sc2c1`, with 0.58%.
As to `Cn1cccc1C(=O)Nc1nccs1`, the viability rescue was 66.4% [with zVAD 20 µM].
`CCOC(=O)C1(Cc2ccc(Cl)cc2)CCN(C(=O)C2=NNC(=O)CC2)CC1`: the viability rescue was -0.11%.
With `CC(C)NC(=O)NC(=O)COC(=O)c1ccc(NC(=O)CC#N)cc1`, the viability rescue was 78.9% (active).
Then `COc1ccc(CN2C(=O)C(C)S/C2=N/N=C/c2ccco2)cc1` (configuration not stated), with 0.28%; and `CCCOC(=O)c1c(NC(=O)c2cnn3c2NC(c2ccccc2)CC3C(F)(F)F)sc2c1CCCC2` (configuration not stated), with 7.75% [with zVAD 20 µM]; and `CC(=O)Nc1ccc(/C=C/C(=O)c2ccccc2)cc1`, with 0.6%.
Take `COc1ccc(-c2csc(Nc3ccc(O)cc3)n2)cc1`: the viability rescue was 93% (active).
Regarding `CC(C)=CCN1CCN(Cc2ccc(Oc3ncccn3)cc2)CC1CCO` (configuration not stated), the viability rescue is -0.77%.
Consider `Cc1cc(NC(=O)Nc2ccccc2)n(-c2ccccc2)n1`, for which the viability rescue is 0.11% [with zVAD 20 µM].
`COc1cc(N=Cc2c(O)[nH]c3ccccc23)cc(OC)c1OC`: the viability rescue is 78.4% [with zVAD 20 µM] (active).
Consider `CCOc1cccc2c1OC1(CCCCC1)N1N=C(c3cccnc3)CC21` (configuration not stated), for which the viability rescue is 1.15%.
In the case of `CC(=O)Nc1ccc(S(=O)(=O)NCC(=O)OCc2cc(=O)oc3ccc4ccccc4c23)cc1`, the viability rescue is 0.62%.
Consider `O=C(Nc1nnc(C2CC2)s1)C1=NN(C2CCS(=O)(=O)C2)C(=O)CC1` (configuration not stated), for which the viability rescue was 1.75%.
As for `CC(C)OCCCNc1ncnc2c1[nH]c1ccc(F)cc12`, the viability rescue is 4.34% [with zVAD 20 µM].
Then `CC1CCCC(C)N1CCCNC(=O)c1cc2c(=O)n(C)c3ccccc3c2n1C` (configuration not stated), with 80.8% [with zVAD 20 µM] (active).
On to `COc1cc2c(C(=O)N3CCN(C)CC3)c(CSc3ccccc3)n(C)c2cc1Br`, for which the viability rescue was -0.59%.
Take `CNC(=S)N/N=C/c1cn(Cc2ccc(C)cc2)c2ccccc12`: the viability rescue was 0.34%.
In the case of `CC1CCCCC1NC(=O)CO/N=C/c1ccc(OC(F)F)cc1` (configuration not stated), the viability rescue is 0.48%.
Regarding `Cc1cc(C)nc(-n2nc(C)cc2NC(=O)c2ccc(F)cc2F)n1`, the viability rescue is 0.15%.
Turning to `O=C(/C=C/c1ccccc1)c1ccccc1O`, the viability rescue is 1.78%.
`CCn1c(SCC(=O)Nc2nc3ccc(OC)cc3s2)nnc1-c1ccoc1C`: the viability rescue was 88.1% [with zVAD 20 µM] (active).
Then `Cn1c(=O)c2c(nc(NCc3ccccc3)n2CC(N)=O)n(C)c1=O`, with -0.38%.
For the compound `Oc1ccc(-c2onc3ccc(Cl)cc23)cc1`, the viability rescue was 82.9% (active).
Then `CC1CCCC(C)N1/N=C/c1ccccc1OC(F)F` (configuration not stated), with 2.14%; and `CCn1c(CN2C(=O)CSc3ccccc32)n[nH]c1=S`, with 0.15%.
Then `Cc1ccc(C(=O)Nc2ccccc2C(=O)NC2CCCCC2)cc1S(=O)(=O)N1CCOCC1`, with -0.61%.
Then `Cc1ccc(CNC(=O)c2cccnc2Cl)cc1`, with 0.12%.
